# Assay outcomes as filed in PubChem BioAssay.
# GPT2 inh: Primary qHTS assay for inhibitors of Glutamate pyruvate transaminase 2 (GPT2); Recombinant GPT2, coupled pyruvate oxidase/HRP Amplex Red fluorescence; Potency, µM (highest dose often 57.7 µM), without a hit: at the top dose activity change, negative = inhibition, actives largely listed as inhibitors; 100,000 compounds, 0.25% hits; further: nearly all actives have a fitted effect of over 60% in size
#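 GPT2 10ng/uL, a-KG 250uM, L-Ala 2mM, HEPES pH7.5 + 0.0001% Tween; 30 min RT. Then Amplex mix (PO/HRP/ThPP), 30 min RT dark, fluorescence. AOA 50uM used as positive control.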
# Luciferase inh: Firefly luciferase inhibition profiling of diverse chemical library using quantitative high-throughput screening | purified P. pyralis luciferase, luminescence, biochemical | 76,000 compounds, 2.5% hits | Luciferin 4-monooxygenase (Photinus pyralis), P08659 | Potency, µM (highest dose often 115 µM), most hits filed as inhibitors; further: nearly all actives have a fitted effect of over 65% in size
#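 Biochemical qHTS: compound (6-point titration) added to 10uM D-luciferin plus 10uM ATP in Tris acetate pH 7.5 buffer with Mg, Tween-20 and BSA, then purified enzyme at 10nM; light output imaged.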
# NPR1 antag: Natriuretic polypeptide receptor (hNpr1) antagonism - Primary qHTS; Atrial natriuretic peptide receptor 1 (Homo sapiens), P16066; HEK293 hNpr1 GloSensor cGMP, ANP-stimulated luminescence; Potency, µM (top dose mostly 46.3 µM), for the others: at the highest dose activity change, negative = inhibition, most hits filed as inhibitors; 76,000 compounds, 1.6% hits; AID 1347048, 2019; calls by dose curve; further: nearly all actives have a fitted effect of over 60% in size
#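 HEK293 cells stably expressing human Npr1 and cGMP GloSensor pGS-40F, loaded 2 h with 2% GloSensor reagent, given compound 30 min at room temperature. Luminescence read before and 20 min after 0.1 nM hNppA.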
# HEK cytotox: Cytotoxic Profiling in HEK 293 Cell Line of Diverse Libraries Using Quantitative High-Throughput Screening; 94,000 compounds, 6.6% hits; AID 1345083, 2018; HEK 293 viability, ATP luminescence (CellTiter-Glo), 48-72 h; Potency, µM (titrated, usually from 115 µM), inactives show at the top dose activity change, negative = cytotoxicity, hits mostly inhibitors; further: nearly all actives have a fitted effect of over 60% in size
#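 HEK 293 seeded at 250 cells/well receive compound via pintool. After 48 or 72 hr at 37 degree Celsius, 5% CO2 and 95% humidity, CellTiter-Glo is dispensed and luminescence read following 10 min at room temperature.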
# 3T3 cytotox: Cytotoxic Profiling in NIH 3T3 Cell Line of Diverse Libraries Using Quantitative High-Throughput Screening; AID 1345082, 2018; NIH 3T3 viability, CellTiter-Glo ATP luminescence, 48-72 h; 94,000 compounds, 4.3% hits; Potency, µM (highest dose often 96.7 µM), inactives show at the top dose activity change, negative = cytotoxicity, hits mostly inhibitors; further: nearly all actives have a fitted effect of over 55% in size
#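 Viability of NIH 3T3 cells after 48 or 72 hr compound treatment at 37 °C was assessed by CellTiter-Glo, with luminescence imaged following a 10 min room-temperature step.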
# Numbers without * were called inactive; i = inactive; ? = inconclusive; . = no result given; [ ] = another dose, or the depositor's remark. Hits are enriched below; roughly 10% of the tested compounds scored in any of these assays. Unless noted, the call rests on the fitted dose curve; in most records, active means well fitted curve in the direction sought with a large enough effect; inconclusive means small, poorly fitted or top-dose-only effect, or another doubt; inactive means no such curve, though single readings can be large; an effect the other way counts as inactive or inconclusive. On the % scale 0 is the no-effect control and ±100 the full control effect; potency means the concentration at half of the fitted maximal effect.
SMILES,GPT2 inh,Luciferase inh,NPR1 antag,HEK cytotox,3T3 cytotox
Cc1cc(S(=O)(=O)N2CCC(n3cnnc3C)CC2)ccc1F,4.2%,i,-1.8%,-2.9%,i
CCOc1cc(C(=O)NC2CCN(c3cc(-c4ccc(F)cc4)[nH]n3)C2)cc(OCC)c1OCC (centres undefined),-0.2%,i,1.0%,35.5µM*,25.1µM*
Cc1cccc(S(=O)(=O)N2CCCC(Cn3c(C4CC4)nc4cccnc43)C2)c1 (centres undefined),i,i,-14.9%,35.5µM*,?
Cc1ccc(S(=O)(=O)N[C@H]2CO[C@H]3[C@@H]2OC[C@H]3O)cc1,i,i,1.4%[70.6 µM],1.2%[172 µM],0.3%[174 µM]
CC(C)C[C@@H]1N[C@H](C(=O)NCCN2CCCC2)Cc2c[nH]c3cccc1c23,i,i,-6.9%[70.6 µM],?,?
CCC(=O)Nc1ccc(-c2c(-c3cc(OC)cc(OC)c3)nn(-c3ccc(C)cc3)c2OC(C)=O)cc1,6.31µM*,i,-20.6%,?,-22.1%
Cn1nc(C(=O)N2CCn3nc(Cc4ccccc4)cc3C2)ccc1=O,-11.7%,i,-1.4%,-19.5%,-30.4%
CNC(=O)CCn1ncc2cc(OCc3ccccc3-c3cc(F)ccc3C)ccc21,3.6%[88.5 µM],?,-27.3%[70.6 µM],63.1µM*,79.4µM*
CCC1Oc2ccc(NC(=O)C3CCCC3)cc2CN(Cc2ccccc2Cl)C1=O (centres undefined),-15.6%,i,-4.8%,79.4µM*,?
Cn1ncc2c(C(=O)NC3CC3)cc(-c3cc(Cl)cc(Cl)c3)nc21,-12.1%,.,.,i,i
Cc1ccc(-n2nc(C)c([C@H]3C=C[C@@H](OC(=O)Nc4cccc(F)c4)C3)c2C)cc1Cl,?,i,-20.6%,?,?
O=C(NC1CCN(c2cc(C(F)(F)F)ncn2)CC1)c1ccco1,i,i,1.9%,6.0%,-4.4%
COc1ccccc1-c1cccc(CN2CCC(N[S+](=O)([O-])c3ccccc3)CC2)c1,i,.,.,39.8µM*,31.6µM*
Fc1ccc(CN2Cc3[nH]cnc3C[C@H]2c2nc(-c3ccc(Cl)cc3)no2)cc1,-12.9%[88.5 µM],i,-19.9%[70.6 µM],63.1µM*,50.1µM*
Cc1noc2nc(C(C)C)cc(C(=O)NC3CCCc4c3[nH]c3c(Cl)cccc43)c12 (centres undefined),-7.1%,i,-1.7%,35.5µM*,?
CC(C)c1noc(CC2CCN(C(=O)c3ccc(F)cc3Cl)CC2)n1,i,i,?,?,i
O=c1c2nc(-c3ccccc3)ccc2ncn1-c1ccccc1,0.9%[88.5 µM],i,-2.2%[70.6 µM],?,?
COc1ccccc1-c1ccc2c(C(=O)N(C)C)nn(C)c2n1,-4.4%[88.5 µM],.,.,-7.0%[172 µM],1.1%[138 µM]
COc1ccccc1Nc1ccnc(N2CCCC(C(=O)NCC(F)F)C2)n1 (centres undefined),i,.,.,?,?
Cc1noc(-c2ccc3c(c2)OCO3)c1C(=O)NCCC(c1ccccc1)c1ccccc1,1.5%,i,-17.3%,22.4µM*,?
CC(C)NC(=O)c1cc(-c2ccc(F)cc2)nc2c1cnn2C,.,.,.,79.4µM*,?
C[S+](=O)([O-])c1ccc(-c2cc(C(=O)NCc3ccccc3)nn3cccc23)cc1,-0.3%,.,.,?,?
COc1ccccc1-c1cn2c(n1)CO[C@@H](CNCc1cccnc1)C2,?,i,0.7%[70.6 µM],?,-28.8%[138 µM]
O=C1NCCCCCCN(C(=O)c2cccs2)[C@H]2CCC[C@@H]12,-0.5%,i,4.8%,4.6%,i
CC(C)CC(=O)N1CCC2(CC1)CC(Cc1cccc(F)c1)CCO2 (centres undefined),?,i,-10.7%,?,?
SMILES,GPT2 inh,Luciferase inh,NPR1 antag,HEK cytotox,3T3 cytotox
O=[S+]([O-])(c1ccccc1)N1CCN(Cc2ccccc2-c2cccnc2)CC1,2.4%,.,.,35.5µM*,?
Fc1ccccc1-c1noc(-c2nc(-c3ccncc3)no2)n1,-2.4%,i,-14.8%,6.1%,i
CCCOCCCNC(=O)c1c(C)noc1-c1ccc(C(C)(C)C)cc1,?,i,2.6%,35.5µM*,?
Cc1ccc(-c2cccc(CN3CCCC3C(=O)NCc3cccs3)c2)cc1Cl (centres undefined),.,.,.,35.5µM*,15.8µM*
CNC(=O)[C@@H]1CN(C(=O)c2cccc(Br)c2)C[C@H]1CO,3.4%,i,-5.4%,-5.6%,-14.4%
Cc1cccc(C)c1-c1nc(C(=O)NCCc2ccc(Cl)cc2)n2ccccc12,i,i,-4.6%,50.1µM*,-27.3%
COc1ccc(OCC2(C)COc3ccc(C(=O)Nc4ccn(C)n4)cc3N2)cc1 (centres undefined),-15.5%[88.5 µM],?,17.8µM*,?,?
CN(C)c1ccc(CN2CCC3(CC2)COc2ccccc2C(=O)N3)cc1,i,i,7.4%,?,22.4µM*
Cc1cn2nc(C(=O)N3CCC(NC(=O)Cc4c[nH]c5ccccc45)CC3)cc2c(=O)[nH]1,-18.1%,i,0.7%,2.8%,i
Cc1nn(-c2ccccn2)c(C)c1[C@@H]1C=C[C@@H](NC(=O)c2cccs2)C1,1.0%[88.5 µM],?,-1.6%[70.6 µM],?,?
O=C(O)Cn1ccc2cc(OCC3CCN(C(=O)OC4CCCC4)CC3)cnc21,4.2%[88.5 µM],?,-2.1%[70.6 µM],i,31.6µM*
Cc1ccc(C)c(Cn2c(=O)c(-c3noc(C)n3)c3n(c2=O)CCCCC3)c1,3.9%,i,0.2%,?,-20.8%
Cc1ccc(C(=O)N2CCc3nc(-c4ccccc4)nc(-c4ccc(Cl)cc4)c3C2)cc1,i,i,-12.2%,?,?
c1cncc(CN2CCC[C@H]2c2nc(-c3ccnc(N4CCCC4)c3)no2)c1,-11.5%[88.5 µM],i,-1.7%[70.6 µM],?,?
Cc1ccc(C)c(S(=O)(=O)N2c3ccccc3CC2c2nc(C(C)C)no2)c1 (centres undefined),i,.,.,14.1µM*,?
